Mtb hypoxia inh – inhibitors of hypoxia-regulated fluorescent reporter in Mycobacterium tuberculosis; M. tuberculosis hypoxia-regulated fluorescent reporter, fluorescence; 300,000 compounds, 0.1% hits; fluorescence inhibition, % (test concentration not listed); AID 1159583; in the data active = fluorescence inhibition mostly above about 23%, no sharp cut-off; inactive = mostly below about 17%
Sa ugtP lethal – growth inhibition of S. aureus ugtP deletion strain; 330,000 compounds, 0.54% hits; growth inhibition, % (test concentration not listed); AID 1259309; S. aureus RN4220 ugtP deletion, OD600 growth, 16 h; in the data active = growth inhibition above about 68%;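 note: plate controls were untreated wells for no effect and antibiotic for full effect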
Mtb betalactam – beta-lactam sensitization of Mtb H37Rv; M. tuberculosis H37Rv growth with meropenem, percent inhibition; inhibition, % at 25 µM; 330,000 compounds, 0.27% hits; call rule not given here;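 note: growth measured after seven days incubation then overnight dye step; 0% = bacteria only wells and 100% = bacteria with antibiotic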
Sa RN4220 lethal – S. aureus RN4220 growth inhibition; OD600, 16 h; inhibition, % (test concentration not listed); 330,000 compounds, 0.33% hits; in the data active = inhibition above about 85%;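 note: plate controls were untreated cells for no effect and reference antibiotic for full effect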
* = called active by the depositor; ? = inconclusive; nt = no result shown. In the library only some 0.61% were active in any assay of this set; here they are far more common.

SMILES | Mtb hypoxia inh | Sa ugtP lethal | Mtb betalactam | Sa RN4220 lethal
O=C(NN=Cc1ccc([N+](=O)[O-])o1)c1cc2ccccc2o1 | nt | 31 | nt | 24
CCc1n[nH]c(=S)n1N=Cc1ccccc1OCc1ccc(Cl)cc1 | 3 | 2 | nt | 6
CC(C)CCn1c2ccccc2c2cc(CC(N)=O)ccc21 | -1 | 83* | 43 | -3
O=c1cc(-c2ccccc2)[nH]n1-c1nc2ccccc2s1 | nt | 91* | 4 | 80
O=C(NC(=S)N(Cc1ccccc1)Cc1ccccc1)c1ccccc1F | -9 | 94* | 56 | 95*
Cn1cccc1-c1cc(C(=O)NN=Cc2ccc(F)cc2)[nH]n1 | 7 | -7 | nt | 0
CN1CCN(CCCNc2nc3ccccc3c3nc(-c4ccccc4)nn23)CC1 | 17 | 11 | nt | 4
Cc1ccc(CSCC(=O)NN=Cc2cccc(OC3CSC3)c2)cc1 | 9 | -8 | nt | -4
CC(C)CCCN1C(Nc2ccccc2)=NCC1CC(C)C (configuration not stated) | 2 | -19 | nt | 3
COc1ccc(C(=O)C(C)OC(=O)CNC(=O)c2ccco2)cc1 (configuration not stated) | 31* | 12 | -4 | 5
CC(=NNC(=O)c1ccoc1C)c1ccccc1O | 14 | 0 | nt | 3
O=[N+]([O-])c1ccccc1S(=O)(=O)Nc1ccc(S(=O)(=O)Nc2nccs2)cc1 | 66* | 95* | 98 | -3
CCOC(=O)C(C#N)=c1sc(=C2C=Cc3ccccc3N2CC)c(=O)n1CC | nt | 5 | nt | -1
O=c1cc(-c2ccccc2)[nH]n1-c1ccccc1 | 7 | -1 | nt | 6
COc1ccccc1C(=O)Nc1nnc(-c2ccccc2)s1 | -4 | -23 | 13 | 0
CC(=NNC(=S)NCCc1ccccc1)c1ccc(Cl)cc1Cl | 12 | 90* | nt | 1
O=C(Nc1nnc(-c2ccc(F)cc2)o1)c1cc(Cl)sc1Cl | 6 | 99* | 95 | 100*
COc1cc2ccccc2cc1C(=O)NN=Cc1cccnc1 | 48* | -6 | nt | 1
Cc1cccc(CSc2ncnc3c2cnn3Cc2ccccc2)c1 | 5 | 98* | 7 | -8
CCCCCCCC(=O)NNC(=O)Cc1ccccc1 | 3 | -2 | 1 | 1
COc1ccc(OC)c(C=NNC(=O)CC2C(=O)NN=C2C)c1 (configuration not stated) | 17 | 6 | nt | 4
COc1cc(C=NNC(=O)OC(C)(C)C)ccc1OC(=O)c1ccco1 | 5 | 2 | nt | 6
Cc1c(-n2c(O)c(C3=c4ccccc4=NC3=O)sc2=O)c(=O)n(-c2ccccc2)n1C | 5 | 12 | -7 | 6
NC(=O)C(=NOC(=O)c1ccco1)c1nc(-c2ccc(Br)cc2)cs1 | 3 | 93* | nt | -3
CCSc1nc2sc3c(c2c(=O)n1C1CCCCC1)CCN(C)C3 | 2 | 29 | nt | 1
SMILES | Mtb hypoxia inh | Sa ugtP lethal | Mtb betalactam | Sa RN4220 lethal
O=S(=O)(c1cccc(F)c1)N1CCN(c2ncnc3scc(-c4ccc(F)cc4)c23)CC1 | -4 | 99* | -10 | 97*
CCOC(=O)C(=NNc1ccccc1)c1csc(Nc2ccccc2)n1 | -1 | 93* | nt | 92*
Cc1ccccc1NC(=O)COC(=O)c1cc(S(=O)(=O)N2CCOCC2)ccc1C | 32* | -1 | 0 | 3
Clc1ccc(C[n+]2csc3ccccc32)cc1 | 3 | 100* | -5 | 87*
CC(=NNC(=O)c1ccccc1)C(=NO)C(=O)Nc1ccccc1 | 2 | 10 | nt | 1
Cn1c(C=O)c(C#Cc2ccccc2)c2ccccc21 | 2 | 100* | 26 | -3
COc1ccc2oc(C(=O)OCC(=O)NC3CCCC3)c(C)c2c1 | 3 | 10 | ? | 4
COc1cc(C(=O)NN=Cc2ccc3c(c2)c2ccccc2n3C)ccc1O | 13 | 86* | nt | 91*
CC(=O)CC1(O)C(=O)N(Cc2ccccc2)c2ccccc21 (configuration not stated) | 5 | -7 | 2 | 3
CC(C)(C)c1ccc(C=NNC(=O)C2CCCC2)cc1 | 9 | 12 | nt | 1
CC(=O)OCC1=C(C(=O)O)N2C(=O)C(NC(=O)C(C)Cn3cc(Cl)cn3)C2SC1 (configuration not stated) | 17 | 100* | 5 | 100*
Cc1ccc(C2c3c(C)nn(-c4ccc([N+](=O)[O-])cc4)c3N=C3C(=O)Nc4ccccc4N32)cc1 (configuration not stated) | 40* | 3 | 88 | 2
C/C=N/NC(=O)c1cc(Br)ccc1O | nt | nt | 4 | nt

Bioassay records: PubChem BioAssay, several laboratories
